Values without a mark were called inactive. Calls follow the shape of the dose curve; as a rule, active = well fitted activation curve with a large enough effect; inconclusive = small, poorly fitted or top-dose-only effect; inactive = no such curve, though single readings can be large or run the other way.

This experiment in a line: Confirmatory qHTS for Identification of Small Molecule Activators of Huntingtin-Antisense Promoter Activity. As to conditions: HEK293 HTT-AS promoter firefly luciferase reporter, 24 h; series mostly up to 57.5 µM; activity change, positive = activation: at the top concentration. The procedure, abridged:
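2,500 luciferase reporter HEK293 cells/well; 24 h culture; cpds up to 57.5 uM final, PTC124 50 uM ctrl; 24 h, 37C; Dual-Glo FLuc reagent, 10 min RT; lum. Norm.: vehicle 0%, zero RLU -100%.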
Consider `CCCN(c1ccccc1CC)S(=O)(=O)c1ccc2c(c1)CC(C)N2C(=O)C1CC1` (stereo not drawn), for which the “activity change, positive = activation” value is -79.9%.

On to `COc1cccc(CNC(=O)c2cc3c(-c4ccccc4F)nn(C)c3s2)c1`, for which the “activity change, positive = activation” value is -33.5%.

As for `CCS(=O)(=O)c1ncc(Cl)c(C(=O)NCc2ccc(OC)cc2)n1`, the “activity change, positive = activation” value was -95.5%.

As for `O=C(C1CCC(CNS(=O)(=O)c2cccs2)CC1)N1CCN(c2ccc(Cl)cc2)CC1` (stereo not drawn), the “activity change, positive = activation” value was -53.1%.

As for `COC(=O)c1c(C)oc2ccc(N(C(=O)c3ccncc3)S(=O)(=O)c3ccc(OC)cc3)cc12`, the “activity change, positive = activation” value was -94.2%.

As to `CN[C@H]1[C@@H](O)[C@@H]2O[C@@H]3O[C@H](C)CC(=O)[C@]3(O)O[C@@H]2[C@@H](NC)[C@H]1O`, the “activity change, positive = activation” value was -0.802%.

`OCCCn1c(-c2ccc(F)cc2)csc1=Nc1ccc(F)cc1`: the “activity change, positive = activation” value was -26%.

Regarding `COc1ccc(NC(=O)CSc2oc(-c3cccs3)nc2S(=O)(=O)c2ccccc2)c(OC)c1`, the “activity change, positive = activation” value was -25.9%.

Regarding `COc1ccccc1CCNC(=O)c1ccc(-c2nc(CSc3ccc(C)cc3)c(C)o2)cc1`, the “activity change, positive = activation” value is -5.99%.

`CCCCC(CC)CNC(=O)Cc1ccc(-n2c(=O)[nH]c3ccccc3c2=O)cc1` (stereo not drawn): the “activity change, positive = activation” value is -28.7%.

As to `CC1=C(C(=O)OCc2ccc(C)cc2)C(c2ccccc2Cl)CC(=O)N1` (stereo not drawn), the “activity change, positive = activation” value was -40%.

For the compound `O=C(COCc1cc(-c2cccs2)on1)N1CCN(c2cccc(Cl)c2)CC1`, the “activity change, positive = activation” value is -13.4%.

`CCCc1cc(N2CCN(c3cccc(C)c3C)CC2)n2cnnc2n1`: the “activity change, positive = activation” value is -72.5%.

In the case of `CC1CCCCN1S(=O)(=O)c1ccc2c(c1)oc(=O)n2CC(=O)Nc1ccc(Cl)cc1` (stereo not drawn), the “activity change, positive = activation” value was -38.9%.

Turning to `Cc1ccc(-c2ncn(-c3ccc(Nc4nccc(-c5cccc(N6CCOCC6)c5)n4)cc3)n2)cn1`, the “activity change, positive = activation” value was -91.3% [at 115 µM].

On to `CCc1ccc(NC(=O)c2ccc(F)c(S(=O)(=O)N3CCC(C)CC3)c2)cc1`, for which the “activity change, positive = activation” value was -23.4%.

For the compound `O=C(CN1C(=O)C2(SCC(=O)N2c2ccc(F)c(F)c2)c2ccccc21)Nc1cccc(Cl)c1` (stereo not drawn), the “activity change, positive = activation” value was -40.2%.

For the compound `Cc1ccc(NC(=O)c2c(NC(=O)C(F)(F)F)sc3c2CCCCC3)cc1`, the “activity change, positive = activation” value was -93.8%.

On to `N#CC[C@H](C1CCCC1)n1cc(-c2ncnc3[nH]ccc23)cn1`, for which the “activity change, positive = activation” value was -0.0278%.

Take `Cc1ccc(NS(=O)(=O)c2ccc(-c3cnc(C4CC4)o3)cc2)cc1N(C)C`: the “activity change, positive = activation” value was -91.1%.

In the case of `CC(=O)c1cccc(NS(=O)(=O)c2cccc(S(=O)(=O)c3ccc(Br)cc3)c2)c1`, the “activity change, positive = activation” value is -75.3%.

In the case of `Cc1ccc(C)c(NC(=O)Cn2c(-c3nonc3N)nc3ccccc32)c1`, the “activity change, positive = activation” value was -5.46%.

`CCN(CC)S(=O)(=O)c1ccc(NC(=O)CCc2c(C)nc3cc(-c4ccc(Cl)cc4)nn3c2C)cc1`: the “activity change, positive = activation” value is -85.7%.

The record behind these values is PubChem BioAssay AID1508622 (National Center for Advancing Translational Sciences (NCATS), 2021).
